# Experimental data: the supplement of paper PMC4466140
# B1: unnamed (peptide)
# chain: APPPPPRRATPEKKP
# B2: unnamed (peptide)
# chain: TIRRRAPLSLLESHT
# How the values were obtained:
# Test in all cases: SPOT peptide array binding signal intensity (averaged, normalized) (arbitrary units (background-subtracted, floor 0; scale differs between SH3 domains)); higher = stronger binding of the SH3 domain to the peptide
# CaNbp2 = target: CaNbp2
# In short: (§1)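 GST-fused SH3 domains from four yeast species were expressed in E. coli BL21(DE3), purified on glutathione Sepharose and incubated at 10 μg/ml overnight at 4°C in TBS-based blocking buffer on cellulose membranes carrying synthetic 15-mer peptides, with cysteines replaced by serines. Bound protein was detected with anti-GST antibody, an HRP anti-mouse secondary and luminol, then imaged and quantified with Genespotter. Binding signal is the normalized, background-subtracted spot intensity averaged over replicates, in arbitrary units that differ between domains.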
# CaRvs167 = target: CaRvs167
# In short: as §1
# CaRvs167-3 = target: CaRvs167-3
# In short: as §1
# CaSho1 = target: CaSho1
# In short: as §1
# CaSla1-D1-D2 = target: CaSla1-D1-D2
# In short: as §1
# CaSla1-D3 = target: CaSla1-D3
# In short: as §1
# ScAbp1 = target: ScAbp1
# In short: as §1
# ScBbc1 = target: ScBbc1
# In short: as §1
# ScBem1-D1 = target: ScBem1-D1
# In short: as §1
# ScBzz1-D1 = target: ScBzz1-D1
# In short: as §1
# ScBzz1-D2 = target: ScBzz1-D2
# In short: as §1
# ScCyk3 = target: ScCyk3
# In short: as §1
# ScFus1 = target: ScFus1
# In short: as §1
# ScHof1 = target: ScHof1
# In short: as §1
# ScHse1 = target: ScHse1
# In short: as §1
# ScLsb1 = target: ScLsb1
# In short: as §1
# ScLsb2 = target: ScLsb2
# In short: as §1
# ScLsb3 = target: ScLsb3
# In short: as §1
# ScLsb4 = target: ScLsb4
# In short: as §1
# ScMyo3 = target: ScMyo3
# In short: as §1
# ScMyo5 = target: ScMyo5
# In short: as §1
# ScNbp2 = target: ScNbp2
# In short: as §1
# ScPex13 = target: ScPex13
# In short: as §1
# ScRvs167 = target: ScRvs167
# In short: as §1
# ScSho1 = target: ScSho1
# In short: as §1
# ScSla1-D1-D2 = target: ScSla1-D1-D2
# In short: as §1
# ScSla1-D3 = target: ScSla1-D3
# In short: as §1
# SpAbp1-D1 = target: SpAbp1-D1
# In short: as §1
# SpBbc1 = target: SpBbc1
# In short: as §1
# SpBzz1-D1 = target: SpBzz1-D1
# In short: as §1
# SpBzz1-D2 = target: SpBzz1-D2
# In short: as §1
# SpCyk3 = target: SpCyk3
# In short: as §1
# SpHof1 = target: SpHof1
# In short: as §1
# SpHof1-2 = target: SpHof1-2
# In short: as §1
# SpHof1-3 = target: SpHof1-3
# In short: as §1
# SpHse1 = target: SpHse1
# In short: as §1
# SpLsb1 = target: SpLsb1
# In short: as §1
# SpLsb4 = target: SpLsb4
# In short: as §1
# SpMyo1 = target: SpMyo1
# In short: as §1
# SpNbp2 = target: SpNbp2
# In short: as §1
# SpPex13 = target: SpPex13
# In short: as §1
# SpRvs167 = target: SpRvs167
# In short: as §1
# SpSla1-D1-D2 = target: SpSla1-D1-D2
# In short: as §1
# SpSla1-D3 = target: SpSla1-D3
# In short: as §1
# AgAbp1 = target: AgAbp1
# In short: as §1
# AgBbc1 = target: AgBbc1
# In short: as §1
# AgBem1-D1 = target: AgBem1-D1
# In short: as §1
# AgBzz1-D1 = target: AgBzz1-D1
# In short: as §1
# AgBzz1-D2 = target: AgBzz1-D2
# In short: as §1
# AgCyk3 = target: AgCyk3
# In short: as §1
# AgFus1 = target: AgFus1
# In short: as §1
# AgHof1 = target: AgHof1
# In short: as §1
# AgHse1 = target: AgHse1
# In short: as §1
# AgLsb1 = target: AgLsb1
# In short: as §1
# AgLsb4 = target: AgLsb4
# In short: as §1
# AgMyo5 = target: AgMyo5
# In short: as §1
# AgNbp2 = target: AgNbp2
# In short: as §1
# AgRvs167 = target: AgRvs167
# In short: as §1
# AgSho1 = target: AgSho1
# In short: as §1
# AgSla1-D1-D2 = target: AgSla1-D1-D2
# In short: as §1
# AgSla1-D3 = target: AgSla1-D3
# In short: as §1
# CaAbp1-D1 = target: CaAbp1-D1
# In short: as §1
# CaAbp1-D2 = target: CaAbp1-D2
# In short: as §1
# CaBbc1 = target: CaBbc1
# In short: as §1
# CaBem1-D1 = target: CaBem1-D1
# In short: as §1
# CaBzz1-D1 = target: CaBzz1-D1
# In short: as §1
# CaBzz1-D2 = target: CaBzz1-D2
# In short: as §1
# CaCyk3 = target: CaCyk3
# In short: as §1
# CaFus1 = target: CaFus1
# In short: as §1
# CaHof1 = target: CaHof1
# In short: as §1
# CaHse1 = target: CaHse1
# In short: as §1
# CaLsb1 = target: CaLsb1
# In short: as §1
# CaLsb4 = target: CaLsb4
# In short: as §1
# CaMyo5 = target: CaMyo5
# In short: as §1
binder,measurement,setting,value
B1,SPOT peptide array binding signal intensity,CaNbp2,53
same,SPOT peptide array binding signal intensity,CaRvs167,94.7
same,SPOT peptide array binding signal intensity,CaRvs167-3,1
same,SPOT peptide array binding signal intensity,CaSho1,≤ 0
same,SPOT peptide array binding signal intensity,CaSla1-D1-D2,1170
same,SPOT peptide array binding signal intensity,CaSla1-D3,3
same,SPOT peptide array binding signal intensity,ScAbp1,69
same,SPOT peptide array binding signal intensity,ScBbc1,54.8
same,SPOT peptide array binding signal intensity,ScBem1-D1,≤ 0
same,SPOT peptide array binding signal intensity,ScBzz1-D1,14
same,SPOT peptide array binding signal intensity,ScBzz1-D2,10
same,SPOT peptide array binding signal intensity,ScCyk3,≤ 0
same,SPOT peptide array binding signal intensity,ScFus1,3
same,SPOT peptide array binding signal intensity,ScHof1,9.75
same,SPOT peptide array binding signal intensity,ScHse1,30
same,SPOT peptide array binding signal intensity,ScLsb1,43.8
same,SPOT peptide array binding signal intensity,ScLsb2,9
same,SPOT peptide array binding signal intensity,ScLsb3,1690
same,SPOT peptide array binding signal intensity,ScLsb4,375
same,SPOT peptide array binding signal intensity,ScMyo3,111
same,SPOT peptide array binding signal intensity,ScMyo5,29.5
same,SPOT peptide array binding signal intensity,ScNbp2,≤ 0
same,SPOT peptide array binding signal intensity,ScPex13,89.2
same,SPOT peptide array binding signal intensity,ScRvs167,963
same,SPOT peptide array binding signal intensity,ScSho1,56
same,SPOT peptide array binding signal intensity,ScSla1-D1-D2,459
same,SPOT peptide array binding signal intensity,ScSla1-D3,3.25
same,SPOT peptide array binding signal intensity,SpAbp1-D1,165
same,SPOT peptide array binding signal intensity,SpBbc1,2.5
same,SPOT peptide array binding signal intensity,SpBzz1-D1,814
same,SPOT peptide array binding signal intensity,SpBzz1-D2,1.25
same,SPOT peptide array binding signal intensity,SpCyk3,3
same,SPOT peptide array binding signal intensity,SpHof1,15.8
same,SPOT peptide array binding signal intensity,SpHof1-2,17
same,SPOT peptide array binding signal intensity,SpHof1-3,270
same,SPOT peptide array binding signal intensity,SpHse1,42.5
same,SPOT peptide array binding signal intensity,SpLsb1,10.2
same,SPOT peptide array binding signal intensity,SpLsb4,1240
same,SPOT peptide array binding signal intensity,SpMyo1,998
same,SPOT peptide array binding signal intensity,SpNbp2,≤ 0
same,SPOT peptide array binding signal intensity,SpPex13,1
same,SPOT peptide array binding signal intensity,SpRvs167,999
same,SPOT peptide array binding signal intensity,SpSla1-D1-D2,112
same,SPOT peptide array binding signal intensity,SpSla1-D3,3
B2,SPOT peptide array binding signal intensity,AgAbp1,77
same,SPOT peptide array binding signal intensity,AgBbc1,20
same,SPOT peptide array binding signal intensity,AgBem1-D1,46.5
same,SPOT peptide array binding signal intensity,AgBzz1-D1,46
same,SPOT peptide array binding signal intensity,AgBzz1-D2,39
same,SPOT peptide array binding signal intensity,AgCyk3,1
same,SPOT peptide array binding signal intensity,AgFus1,895
same,SPOT peptide array binding signal intensity,AgHof1,47
same,SPOT peptide array binding signal intensity,AgHse1,730
same,SPOT peptide array binding signal intensity,AgLsb1,3.5
same,SPOT peptide array binding signal intensity,AgLsb4,99.5
same,SPOT peptide array binding signal intensity,AgMyo5,≤ 0
same,SPOT peptide array binding signal intensity,AgNbp2,397
same,SPOT peptide array binding signal intensity,AgRvs167,3
same,SPOT peptide array binding signal intensity,AgSho1,36
same,SPOT peptide array binding signal intensity,AgSla1-D1-D2,32
same,SPOT peptide array binding signal intensity,AgSla1-D3,11.5
same,SPOT peptide array binding signal intensity,CaAbp1-D1,475
same,SPOT peptide array binding signal intensity,CaAbp1-D2,324
same,SPOT peptide array binding signal intensity,CaBbc1,133
same,SPOT peptide array binding signal intensity,CaBem1-D1,21.5
same,SPOT peptide array binding signal intensity,CaBzz1-D1,40
same,SPOT peptide array binding signal intensity,CaBzz1-D2,58.8
same,SPOT peptide array binding signal intensity,CaCyk3,11.5
same,SPOT peptide array binding signal intensity,CaFus1,1540
same,SPOT peptide array binding signal intensity,CaHof1,0.5
same,SPOT peptide array binding signal intensity,CaHse1,47.5
same,SPOT peptide array binding signal intensity,CaLsb1,0.5
same,SPOT peptide array binding signal intensity,CaLsb4,130
same,SPOT peptide array binding signal intensity,CaMyo5,≤ 0
same,SPOT peptide array binding signal intensity,CaNbp2,3410
same,SPOT peptide array binding signal intensity,CaRvs167,19.3
same,SPOT peptide array binding signal intensity,CaRvs167-3,28.2
same,SPOT peptide array binding signal intensity,CaSho1,608
same,SPOT peptide array binding signal intensity,CaSla1-D1-D2,133
same,SPOT peptide array binding signal intensity,CaSla1-D3,≤ 0
same,SPOT peptide array binding signal intensity,ScAbp1,97
same,SPOT peptide array binding signal intensity,ScBbc1,16.5
same,SPOT peptide array binding signal intensity,ScBem1-D1,22.5
same,SPOT peptide array binding signal intensity,ScBzz1-D1,11.5
same,SPOT peptide array binding signal intensity,ScBzz1-D2,29.5
same,SPOT peptide array binding signal intensity,ScCyk3,57.5
same,SPOT peptide array binding signal intensity,ScFus1,731
same,SPOT peptide array binding signal intensity,ScHof1,3.5
same,SPOT peptide array binding signal intensity,ScHse1,2020
same,SPOT peptide array binding signal intensity,ScLsb1,2
same,SPOT peptide array binding signal intensity,ScLsb2,≤ 0
same,SPOT peptide array binding signal intensity,ScLsb3,272
same,SPOT peptide array binding signal intensity,ScLsb4,8
same,SPOT peptide array binding signal intensity,ScMyo3,≤ 0
same,SPOT peptide array binding signal intensity,ScMyo5,1
same,SPOT peptide array binding signal intensity,ScNbp2,1320
same,SPOT peptide array binding signal intensity,ScPex13,1
same,SPOT peptide array binding signal intensity,ScRvs167,48.5
same,SPOT peptide array binding signal intensity,ScSho1,1070
same,SPOT peptide array binding signal intensity,ScSla1-D1-D2,337
same,SPOT peptide array binding signal intensity,ScSla1-D3,0.5
same,SPOT peptide array binding signal intensity,SpAbp1-D1,508
same,SPOT peptide array binding signal intensity,SpBbc1,1
same,SPOT peptide array binding signal intensity,SpBzz1-D1,106
same,SPOT peptide array binding signal intensity,SpBzz1-D2,≤ 0
same,SPOT peptide array binding signal intensity,SpCyk3,2
same,SPOT peptide array binding signal intensity,SpHof1,148
same,SPOT peptide array binding signal intensity,SpHof1-2,3.5
same,SPOT peptide array binding signal intensity,SpHof1-3,504
same,SPOT peptide array binding signal intensity,SpHse1,598
same,SPOT peptide array binding signal intensity,SpLsb1,3
same,SPOT peptide array binding signal intensity,SpLsb4,135
same,SPOT peptide array binding signal intensity,SpMyo1,≤ 0
same,SPOT peptide array binding signal intensity,SpNbp2,350
same,SPOT peptide array binding signal intensity,SpPex13,7
same,SPOT peptide array binding signal intensity,SpRvs167,6.33
same,SPOT peptide array binding signal intensity,SpSla1-D1-D2,5
same,SPOT peptide array binding signal intensity,SpSla1-D3,4.5
